The source of these data is PubChem BioAssay (NCATS).

In test [1] the target is Glutathione peroxidase 1 (Homo sapiens) (UniProt P07203). As to the kind of experiment: Primary qHTS Assay for Inhibitors of Recombinant Selenoprotein Glutathione Peroxidase 1 (GPX1) (AID 1845191). As to conditions: recombinant GPX1, GR-coupled NADPH fluorescence, 15 min; series mostly up to 48.8 µM. The procedure, abridged:
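NADPH consumption tracked by fluorescence at 340/450 nm between t=0 and t=15 min, room temperature. Final mix: 10 nM GPX1, 100 nM glutathione reductase, 1 mM GSH, 0.5 mM NADPH, 0.5 mM cumene hydroperoxide, 0.01% BSA; 30 min compound–enzyme preincubation.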

Test [2] deals with Phospholipid hydroperoxide glutathione peroxidase GPX4 (Homo sapiens) (UniProt P36969). Briefly: Primary qHTS Assay for Inhibitors of Recombinant Selenoprotein Glutathione Peroxidase 4 (GPX4) (AID 1845192). As to conditions: recombinant GPX4, GR-coupled NADPH fluorescence, 15 min; series mostly up to 50 µM. The procedure, abridged:
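NADPH consumption followed by fluorescence at 340/450 nm, t=0 and after 15 min at room temperature. Reaction started with cumene hydroperoxide (0.5 mM final) after 30 min compound–GPX4 preincubation; final 200 nM GPX4, 100 nM GR, 1 mM GSH, 0.5 mM NADPH.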

Records with an inconclusive call do not appear. Where a call stands in place of a potency, no number is given. Activity calls are given as the source filed them. Calls come from the whole dose curve; as a rule, active = well fitted inhibition curve with a large enough effect; inconclusive = small, poorly fitted or top-dose-only effect; inactive = flat fitted curve, though single readings scatter.
Note: nearly all actives have a fitted effect of over 65% in size.
Potency is the fitted concentration of half-maximal effect.

Glutathione peroxidase 1 (Homo sapiens), sequence (P07203 whole entry, looked up): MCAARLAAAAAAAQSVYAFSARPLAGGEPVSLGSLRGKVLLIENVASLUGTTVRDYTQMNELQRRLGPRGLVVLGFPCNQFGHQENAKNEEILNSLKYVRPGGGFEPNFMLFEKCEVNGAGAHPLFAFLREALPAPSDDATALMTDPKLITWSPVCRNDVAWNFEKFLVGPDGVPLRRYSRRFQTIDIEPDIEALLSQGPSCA
Phospholipid hydroperoxide glutathione peroxidase GPX4 (Homo sapiens), sequence (P36969 whole entry, looked up): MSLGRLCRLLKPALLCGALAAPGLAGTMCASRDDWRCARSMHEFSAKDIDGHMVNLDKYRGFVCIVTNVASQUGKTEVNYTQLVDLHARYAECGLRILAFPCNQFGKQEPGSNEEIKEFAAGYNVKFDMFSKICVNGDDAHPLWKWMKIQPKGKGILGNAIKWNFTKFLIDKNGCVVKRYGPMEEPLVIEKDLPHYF

Turning to `CNC(=O)OCc1cccc(COC(=O)NC)n1`, the Potency result in test [1] and in test [2] was “inactive” in each case.
Consider `CCCC(=O)Nc1c(I)cc(I)c(CC(CC)C(=O)O)c1I` (configuration not stated), for which the Potency entry in test [1] and in test [2] was “inactive” each time.
As to `C[S+](C)CCC(N)C(=O)O` (configuration not stated), the Potency entry in test [1] and in test [2] was “inactive” each time.
`NC[C@@H]1CC[C@@H](N)[C@@H](O[C@H]2[C@H](O)[C@@H](O[C@H]3O[C@H](CO)[C@@H](O)[C@H](N)[C@H]3O)[C@H](N)C[C@@H]2N)O1`: the Potency result in test [1] is “inactive”.
Consider `CCC[C@@H]1C[C@@H](C(=O)N[C@@H]([C@H]2O[C@H](SC)[C@H](O)[C@@H](O)[C@H]2O)[C@H](C)Cl)N(C)C1`, for which the Potency entry in test [1] and in test [2] was “inactive” each time.
Take `Oc1cc(O)cc(O)c1`: the Potency result in test [1] and in test [2] was “inactive” throughout.
Consider `C=C[C@]1(C)C[C@@H](OC(=O)CSCCN(CC)CC)[C@]2(C)[C@H](C)CC[C@]3(CCC(=O)[C@H]32)[C@@H](C)[C@@H]1O`, for which the Potency entry in test [1] and in test [2] was “inactive” throughout.
Regarding `CC(CCc1ccc(O)cc1)NCC(O)c1ccc(O)cc1` (configuration not stated), the Potency entry in test [1] and in test [2] was “inactive” in each case.
Turning to `O=C(O[C@H]1CN2CCC1CC2)N1CCc2ccccc2[C@@H]1c1ccccc1`, the Potency result in test [1] and in test [2] was “inactive” each time.
Turning to `OCCOCCOCCO`, the Potency entry in test [1] and in test [2] was “inactive” each time.
For the compound `CC1(O)CCC(C(C)(C)O)CC1` (configuration not stated), the Potency entry in test [1] and in test [2] was “inactive” each time.
Consider `COc1ccc(/C=C/C(=O)OCCC(C)C)cc1`, for which the Potency result in test [1] and in test [2] was “inactive” in each case.
As to `O=C1c2ccccc2C(=O)c2c1ccc(O)c2O`, the Potency result in test [1] and in test [2] was “inactive” each time.
Regarding `CCCCC(CC)CCC(CC(C)C)OS(=O)(=O)O` (configuration not stated), in test [1], the Potency entry is “inactive”. The Potency in test [2] is 10 µM (active).
Taken in the same sequence, the figures for `CCC(Oc1ccccc1)C(=O)N[C@@H]1C(=O)N2[C@@H]1SC(C)(C)[C@@H]2C(=O)O` (some centres not stated) were “inactive” and 31.6 µM (active).
Take `C(=C\c1ccncc1)/c1ccccc1`: the Potency result in test [1] and in test [2] was “inactive” each time.
In the case of `CCCCC[C@H](O)/C=C/[C@@H]1[C@H]2C/C(=C/CCCC(=O)O)O[C@H]2C[C@H]1O`, the Potency result in test [1] and in test [2] was “inactive” each time.
For `CCCCC(=O)O[C@H]1CC[C@H]2[C@@H]3CCc4cc(O)ccc4[C@H]3CC[C@]12C`, the Potency result in test [1] and in test [2] was “inactive” each time.
Regarding `COc1cc(C)c(/C=C/C(C)=C/C=C/C(C)=C/C(=O)O)c(C)c1C`, the Potency entry in test [1] was “inactive”. For the same compound, the Potency in test [2] was 16.1 µM (active).
In the same order, the values of `COc1ccc2c(c1)OC(C)(C)C(c1ccccc1)C2c1ccc(OCCN2CCCC2)cc1` (configuration not stated) are “inactive” and “inactive”.
Consider `CCCOc1cc(N)ccc1C(=O)OCCN(CC)CC`, for which the Potency result in test [1] and in test [2] was “inactive” in each case.
As for `OCc1ccccc1`, the Potency result in test [1] and in test [2] was “inactive” throughout.
As for `CCCCC(O)c1ccccc1` (configuration not stated), the Potency result in test [1] and in test [2] was “inactive” throughout.
As to `CCOC(=O)c1c[nH]c2cc(OCC(C)C)c(OCC(C)C)cc2c1=O`, the Potency entry in test [1] and in test [2] was “inactive” in each case.
Turning to `CCCCCCCCCCCCCCCCCCCCCC(=O)Nc1ccn([C@@H]2O[C@H](CO)[C@@H](O)[C@@H]2O)c(=O)n1`, the Potency result in test [1] and in test [2] was “inactive” throughout.
As for `CNCC(O)c1ccc(OC(=O)C(C)(C)C)c(OC(=O)C(C)(C)C)c1` (configuration not stated), the Potency entry in test [1] and in test [2] was “inactive” each time.
For the compound `NC[C@H]1O[C@H](O[C@H]2[C@H](O)[C@@H](O[C@H]3O[C@H](CO)[C@@H](O)[C@H](N)[C@H]3O)[C@H](N)C[C@@H]2N)[C@H](N)C[C@@H]1O`, the Potency entry in test [1] and in test [2] was “inactive” each time.
In the case of `CO[C@H]1O[C@@H]2O[C@@]3(C)CC[C@H]4[C@H](C)CC[C@@H]([C@H]1C)[C@@]24OO3`, the Potency result in test [1] and in test [2] was “inactive” throughout.
`O=C(CCCN1CCC(C(=O)c2ccc(F)cc2)CC1)c1ccc(F)cc1`: the Potency entry in test [1] and in test [2] was “inactive” each time.
On to `C=C(C)C1CC=C(C)CC1` (configuration not stated), for which the Potency entry in test [1] and in test [2] was “inactive” throughout.
In the case of `CN(C)CCOc1ccc(/C(=C(/CCCl)c2ccccc2)c2ccccc2)cc1`, the Potency result in test [1] and in test [2] was “inactive” each time.
On to `CC(C)(C)NCC(O)c1ccc(O)c(CO)n1` (configuration not stated), for which, in test [1], the Potency result is “inactive”. Further, in test [2], the Potency is 12.6 µM (active).
Taken in the same sequence, the figures for `Cc1cc(-c2ccc(N=Nc3c(S(=O)(=O)O)cc4cc(S(=O)(=O)O)cc(N)c4c3O)c(C)c2)ccc1N=Nc1c(S(=O)(=O)O)cc2cc(S(=O)(=O)O)cc(N)c2c1O` were “inactive” and “inactive”.
In the same order, the values of `C[C@@H]1C[C@H]2[C@@H]3C[C@H](F)C4=CC(=O)C=C[C@]4(C)[C@@]3(Cl)[C@@H](O)C[C@]2(C)[C@H]1C(=O)COC(=O)C(C)(C)C` are “inactive” and “inactive”.
On to `CC1=CC(=C(c2ccc(N)cc2)c2ccc(N)cc2)C=CC1=N`, for which the Potency result in test [1] and in test [2] was “inactive” in each case.
As for `NC[C@H]1O[C@H](O[C@H]2[C@H](O)[C@@H](O[C@H]3O[C@H](CO)[C@@H](O)[C@H](N)[C@H]3O)[C@H](N)C[C@@H]2N)[C@H](O)[C@@H](O)[C@@H]1O`, the values for the outcome in test [1] and in test [2] were “inactive [at 4.49 µM]” and “inactive [at 4.52 µM]”, respectively.
In the case of `CC(C)(C)C(=O)OCC(=O)[C@H]1CC[C@H]2[C@@H]3CCC4=CC(=O)CC[C@]4(C)[C@H]3CC[C@]12C`, the Potency result in test [1] and in test [2] was “inactive” each time.
Take `CO/N=C(\C(=O)N[C@@H]1C(=O)N2C(C(=O)O)=C(C[N+]3(C)CCCC3)CS[C@H]12)c1csc(N)n1`: the Potency in test [1] is 11.4 µM (active); in test [2] it was 17.8 µM (active).
Taken in the same sequence, the figures for `OC[C@@H](O)C(O)[C@H](O)CO` were “inactive” and “inactive”.
Taken in the same sequence, the figures for `CC(C)(C)c1ccc2c(S(=O)(=O)O)c(C(C)(C)C)ccc2c1` were “inactive” and 12.6 µM (active).
In the same order, the values of `O=P(O)(O)OP(=O)(O)O` are “inactive” and “inactive”.
Turning to `C[C@@](Cc1ccc(O)c(O)c1)(NN)C(=O)O`, the Potency entry in test [1] and in test [2] was “inactive” in each case.
As to `O=S(=O)(O)CC(S)CS` (configuration not stated), the figures for the Potency in test [1] and in test [2] were 10.1 µM (active) and 7.08 µM (active), respectively.
Taken in the same sequence, the figures for `CO[C@@]1(NC(=O)C2SC(=C(C(N)=O)C(=O)O)S2)C(=O)N2C(C(=O)O)=C(CSc3nnnn3C)CS[C@@H]21` (some centres not stated) were 10.1 µM (active) and 17.8 µM (active).
Taken in the same sequence, the figures for `CC(CN(C)C)CN1c2ccccc2Sc2ccc(C(F)(F)F)cc21` (configuration not stated) were “inactive” and “inactive”.
Taken in the same sequence, the figures for `CCCCCc1ccc(C)cc1O` were “inactive” and “inactive”.
For `CC(=O)Nc1c(I)c(C(=O)O)c(I)c(N(C)C(C)=O)c1I`, the Potency result in test [1] and in test [2] was “inactive” in each case.
As for `NC(=S)NS(=O)(=O)c1ccc(N)cc1`, the Potency entry in test [1] and in test [2] was “inactive” throughout.
In the case of `CC1(C)[C@@H]2CC[C@@]1(C)[C@H](OC(=O)CSC#N)C2`, the Potency entry in test [1] and in test [2] was “inactive” throughout.
As for `O=C(OCc1ccccc1)c1cccnc1`, the Potency result in test [1] and in test [2] was “inactive” throughout.
With `COc1ccc2c(c1)N(C[C@H](C)CN(C)C)c1ccccc1S2`, the Potency entry in test [1] and in test [2] was “inactive” in each case.
Regarding `FC(F)(F)C(F)(F)C(F)(F)C(F)(F)C(F)(F)F`, the Potency result in test [1] and in test [2] was “inactive” in each case.
With `COc1ccc(-c2noc(CC(=O)O)c2-c2ccc(OC)cc2)cc1`, the Potency result in test [1] and in test [2] was “inactive” throughout.
In the case of `CC(C)C[C@H](NC(=O)[C@@H](COC(C)(C)C)NC(=O)[C@H](Cc1ccc(O)cc1)NC(=O)[C@H](CO)NC(=O)[C@H](Cc1c[nH]c2ccccc12)NC(=O)[C@H](Cc1cnc[nH]1)NC(=O)[C@@H]1CCC(=O)N1)C(=O)N[C@@H](CCCN=C(N)N)C(=O)N1CCC[C@H]1C(=O)NNC(N)=O`, the Potency result in test [1] and in test [2] was “inactive” throughout.
As to `C=CC1=C(C(=O)O)N2C(=O)[C@@H](NC(=O)/C(=N\O)c3csc(N)n3)[C@H]2SC1` (stereo in doubt), the Potency in test [1] was 11.4 µM (active). In addition, the Potency result in test [2] is “inactive”.
In the same order, the values of `CN(C)CCC(O)(c1ccccc1)c1ccccc1Cl` (configuration not stated) are “inactive” and “inactive”.
In the same order, the values of `CC(C)(C)NCC(O)CSc1nc(-c2ccc(C(N)=O)s2)cs1` (configuration not stated) are 22.7 µM (active) and 12.6 µM (active).
In the same order, the values of `FC(F)(F)C(F)(F)C(F)(F)C(F)(F)C(F)(F)C(F)(F)F` are “inactive” and “inactive”.
As to `CC(C)CCCC(C)NC(C)C` (configuration not stated), the Potency entry in test [1] and in test [2] was “inactive” each time.
